Compound activity from PubChem BioAssay.
Choline anaer gr – blocks anaerobic gram-negative growth on choline | Gram-negative bacterium anaerobic choline minimal medium, absorbance growth; active compounds read low | calls only | 55,000 compounds, 0.2% hits | AID 1963822; call rule not given here
Calls only. This excerpt belongs to a sample that is enriched for hits.

Fc1cc(Br)ccc1C1NCCc2[nH]cnc21 (stereo unspecified) was read as Choline anaer gr inactive.
CN1[C@@H]2CC[C@H]1CC(OC1c3ccccc3CCc3ccccc31)C2 (stereo partly specified) was read as Choline anaer gr inactive.
`O=c1cccc2n1CC1CC2CN(Cc2nnc(-c3cccc(Cl)c3)o2)C1` (stereo unspecified) gave Choline anaer gr inactive.
Screening Cc1ccccc1NC(=O)N1Cc2ccccc2-n2cccc2C1c1ccc(Cl)cc1 (stereo unspecified) returned Choline anaer gr inactive.
CCN1C[C@@]2(COC)C3[C@@H](OC)[C@H]4[C@H]1C3([C@@H]1C[C@@]3(O)[C@H](OC(=O)c5ccccc5)[C@@H]1[C@]4(OC(C)=O)[C@@H](O)[C@@H]3OC)[C@H](OC)C[C@H]2O was read as Choline anaer gr inactive.
Screening Cc1cc2c(cc1S(=O)(=O)N1CC3CC(C1)c1cccc(=O)n1C3)OCC(=O)N2 (stereo unspecified) returned Choline anaer gr inactive.
Screening CN1CCN(c2nc3ccccc3nc2Cl)CC1 returned Choline anaer gr inactive.
For Fc1ccc(C(OCCN2CCN(CCCc3ccccc3)CC2)c2ccc(F)cc2)cc1 the results were Choline anaer gr inactive.
CN1C2CCC1CC(OC(c1ccc(F)cc1)c1ccc(F)cc1)C2 (stereo unspecified) was read as Choline anaer gr active.
CN1CCc2cccc(Cl)c2CC1 was read as Choline anaer gr active.
